Sampled rows, rich in hits. Any-hit rate of the full collection: about 2.4%.
D2 PAM-1: HTS Assay for Positive Allosteric Modulators of the Human D2 Dopamine Receptor: Primary Screen for Potentiators. D(2) dopamine receptor (Homo sapiens), P14416. HEK293 T-REx D2, calcium flux, EC20 dopamine potentiation. potentiation, % at 10 µM. 340,000 compounds, 0.34% hits;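 active = potentiation over 3 SD above the plate norm, cut at about 30% in these data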; note: 0% is about no effect
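Potentiation of an EC20 dopamine calcium response is measured in a force-coupled, tetracycline-inducible Hek293 Trex D2 line. Compound-only kinetic reads over 180 s flag agonists before dopamine addition.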
D2 ag-1: HTS Assay for Allosteric Agonists of the Human D2 Dopamine Receptor: Primary Screen for Agonists. 340,000 compounds, 0.53% hits. activation, % at 2 µM. AID 485358, 2010. HEK293 T-REx D2 cells, calcium flux agonist mode;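 active = activation over 3 SD above normal in the single-dose calcium agonist read, cut at about 30% in these data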; note: 0% is about no effect
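In this primary screen, compounds producing a positive calcium signal within 180 s of addition to tetracycline-induced, force-coupled HEK293 Trex D2 cells are flagged; cells are dye-loaded with a no-wash calcium kit beforehand.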
D2 ag-2: Beta-Arrestin HTS for Positive Allosteric Modulators of the Human D2 Dopamine Receptor: Agonists. activation, % (concentration not given with the values). 360,000 compounds, 0.084% hits. DiscoveRx PathHunter D2 beta-arrestin, luminescence, 90 min; 100% = 57 uM dopamine signal; in the data active = activation above about 40%; inconclusive = between about 15% and that limit
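DiscoveRx PathHunter D2 beta-arrestin cells (2,100/well) attached overnight, then compound-stimulated 90 min at 37 C in HBSS/10 mM HEPES/0.1% Tween-20 buffer; beta-galactosidase complementation read by luminescence after 1 h at ambient temperature. Dopamine 57 uM final (EC100) as control.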
D2 antag: HTS Assay for Allosteric Antagonists of the Human D2 Dopamine Receptor: Primary Screen for Antagonists | inhibition, % at 10 µM | 340,000 compounds, 2% hits | HEK293 TREx D2 cells, calcium flux, dopamine EC80; in the data active = inhibition above about 30%; inactive = below that, where a call was filed; note: 0% is about no effect
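Tetracycline-induced HEK293 T-REx cells expressing D2 force-coupled to calcium signalling were dye-loaded, exposed to compound for 180 s, then challenged with an EC80 of dopamine; calcium flux was followed kinetically for a further 180 s.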
D2 PAM-2: Beta-Arrestin HTS for Positive Allosteric Modulators of the Human D2 Dopamine Receptor: Potentiators | D(2) dopamine receptor (Homo sapiens), P14416 | DiscoveRx D2 beta-arrestin cells, luminescence, 90 min; 100% = 57 uM dopamine signal | potentiation, % (no concentration beside the values) | 360,000 compounds, 0.23% hits | AID 624464, 2012; in the data active = potentiation above about 50%; inconclusive = mostly about 30% to 49%
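PathHunter beta-arrestin assay in DiscoveRx D2 cells. Compounds were added with an EC20 of dopamine (50 nM final) for 90 min at 37 deg C. Luminescence was read 1 h after detection reagent, with 57 uM dopamine as the EC100 control.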
D3 arrestin ag: qHTS of D3 Dopamine Receptor Agonist: D3 Dopamine Receptor B-arrestin Agonist Confirmatory Assay; shares compounds with D2 ag-1; Potency, µM (highest dose often 76.9 µM), for the others: at the top dose activation, most hits filed as activators; 2,300 compounds, 4% hits; DiscoveRx D3 beta-arrestin cells, luminescence, 90 min; AID 720506, 2013;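 note: potency is the fitted concentration of half-maximal effect; 100% = dopamine control response; nearly all actives have a fitted effect of over 70% in size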
Target sequence (P35462 whole entry, looked up): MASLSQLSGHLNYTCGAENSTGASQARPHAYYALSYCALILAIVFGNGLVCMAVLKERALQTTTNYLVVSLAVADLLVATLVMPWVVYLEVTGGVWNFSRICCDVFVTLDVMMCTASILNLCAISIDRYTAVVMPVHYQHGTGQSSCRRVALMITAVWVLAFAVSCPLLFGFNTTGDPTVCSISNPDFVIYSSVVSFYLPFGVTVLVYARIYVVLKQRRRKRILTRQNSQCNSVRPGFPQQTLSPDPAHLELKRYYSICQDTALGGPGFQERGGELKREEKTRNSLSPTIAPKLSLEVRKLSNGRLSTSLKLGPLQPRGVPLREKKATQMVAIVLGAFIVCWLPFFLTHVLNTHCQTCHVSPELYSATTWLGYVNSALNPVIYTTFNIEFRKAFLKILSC
D2 ag-3: qHTS of D3 Dopamine Receptor Agonist: D2 Dopamine Receptor B-arrestin Agonist Counterscreen. shares compounds with D2 ag-1. DiscoveRx PathHunter D2 beta-arrestin, luminescence, 90 min; response scale: percent relative to full dopamine signal. Potency, µM (highest dose often 76.9 µM), inactives show at the highest dose activation, usual class: activators. 2,300 compounds, 5.9% hits; note: potency is the fitted concentration of half-maximal effect; % of control where 0% means no effect; nearly all actives have a fitted effect of over 70% in size
An asterisk follows results filed as active; ? = inconclusive; . = no result shown. Unless noted, calls come from the whole dose curve; as a rule, active = well fitted activation curve with a large enough effect; inconclusive = small, poorly fitted or top-dose-only effect; inactive = flat fitted curve, though single readings scatter.

SMILES	D2 PAM-1	D2 ag-1	D2 ag-2	D2 antag	D2 PAM-2	D3 arrestin ag	D2 ag-3
CCC(=O)Oc1c(Sc2ccc(Cl)cc2)c(C)nn1C(C)(C)C	-9	0	.	.	.	.	.
COc1cccc(N2CCN(C(=O)C3CCN(S(=O)(=O)c4cccc5nonc45)CC3)CC2)c1	6	0	.	.	.	.	.
Cc1nn(-c2ccc(N3CCCCC3)nn2)c(C)c1CCC(=O)NCc1ccccc1	-14	0	.	.	.	.	.
COc1ccc(C2CC(O)(c3ccccc3)Oc3cc(OC)cc(OC)c32)cc1 (configuration not stated)	10	0	5	4	2	19%	4%
COc1ccc(NC(=O)c2ccc(CN3CCN(c4ccccc4)CC3)cc2)cc1OC	-22	60*	?	71*	-6	10%	?
CN(C(=O)Cn1cc(S(=O)(=O)Cc2ccccc2Cl)c2ccccc21)c1ccccc1	5	-1	.	.	.	.	.
CCOc1ccc(C2c3c(oc4ccccc4c3=O)C(=O)N2CCCN2CCOCC2)cc1 (configuration not stated)	27	0	0	-4	-5	.	.
COc1ccc(-c2noc(-c3ccc(NCc4ccc(C)cc4)c([N+](=O)[O-])c3)n2)cc1OC	-16	.	.	.	.	.	.
O=S(=O)(c1ccc(NC(=S)N/N=C/c2ccc(Oc3ccccc3)cc2)cc1)N1CCOCC1	-12	1	4	8	-5	.	.
O=C(Nc1cccc(Cl)c1)c1cc2c(=O)[nH]c3ccccc3c2s1	.	-1	.	.	.	.	.
N#CCC(=O)NCCCc1ccccc1	-5	41*	-4	6	-4	-6%	-5%
COc1ccccc1OCCNC(=O)CCNC(=O)c1ccccc1OC	4	0	-2	26	9	-4%	-3%
CCCC(=O)N1CCc2cc(OC)c(OC)cc2C1COc1ccccc1OC (configuration not stated)	10	-1	1	.	-3	.	.
Cc1ccc(CNC(=O)CCn2cc(-c3ccc(F)cc3)nc2-c2ccncc2)cc1	-13	-1	-3	-7	-16	.	.
CCc1ccccc1NC(=O)c1cc(-c2cccc(O)c2)on1	.	.	-2	.	3	-8%	-1%
NCC(O)(c1ccc(Cl)cc1)c1ccc(Cl)cc1	-5	26	1	20	-7	6%	2%
CCOc1ccc(-c2nnc(SCC(=O)NCCc3ccccc3)nc2-c2ccc(OCC)cc2)cc1	2	0	.	.	.	.	.
O=C(c1cccs1)N1CCN(CCCc2ccccc2)CC1	-13	36*	2	59*	-10	15%	9%
O=C(CN1CCN(c2ccc(O)cc2)CC1)Nc1cc(S(=O)(=O)N2CCCC2)ccc1Cl	-17	54*	1	44*	-3	40µM*	?
CCOc1ccc(NC(C)=O)cc1N	0	1	4	-5	-6	1%	1%
CN(n1cnc2ccccc2c1=O)S(C)(=O)=O	.	.	-1	.	-4	.	.

Screening results deposited in PubChem by National Center for Advancing Translational Sciences (NCATS).
